This passage reports GFP- results from the supplement of paper PMC11060735.

Where “and” joins values, the source holds several entries; their conditions need not be identical. Identical values can stand only once. ± gives the standard deviation of the averaged measurements. The full ranking holds about 1,800 compounds; the median of “GFP- (p16Ink4a-) cell count relative to negative-control wells” is about 0.99, and the lowest 2% start at about 0.5. The entries come from a sample that favours the lowest values as a whole.

This experiment has as its system mouse p16Ink4a+/- lung fibroblasts (INKBRITE, bleomycin-injured). Briefly: GFP- (p16Ink4a-) cell count relative to negative-control wells (fold of vehicle); higher = more p16Ink4a- cells surviving. As to conditions: 1 µM; 3 days.
For the compound `C#Cc1cccc(Nc2ncnc3cc(OC)c(OCCCCCCC(=O)NO)cc23)c1`, the GFP- amounted to 1.01 ± 0.091.

Take `CC(C)(C)Cn1c(N)nc2ccc(-c3[nH]c(C(C)(C)C)nc3-c3ccc(F)cc3)nc21`: the GFP- turned out to be 0.974.

In turn, `Cc1onc(-c2c(Cl)cccc2Cl)c1C(=O)N[C@@H]1C(=O)N2[C@@H]1SC(C)(C)[C@@H]2C(=O)O` [Dicloxacillin] yielded a GFP- of 0.966.

Compound `Cc1c(CN2CCN(C(=O)[C@H](C)O)CC2)sc2c(N3CCOCC3)nc(-c3cnc(N)nc3)nc12` had a GFP- of 0.612.

For the compound `CC(=O)O[C@]1(C(C)=O)CC[C@H]2[C@@H]3C=C(Cl)C4=CC(=O)[C@@H]5C[C@@H]5[C@]4(C)[C@H]3CC[C@@]21C` [Cyproterone Acetate], the GFP- was 1.14.

Compound `O=C1c2c(O)ccc(O)c2C(=O)c2c(NCCNCCO)ccc(NCCNCCO)c21` [Mitoxantrone] came in with a GFP- of 0.503.

Take `CCN1CCN(Cc2ccc(Nc3ncc(F)c(-c4cc(F)c5nc(C)n(C(C)C)c5c4)n3)nc2)CC1`: the GFP- is 0.983.

Take `NC(=O)N/N=C/c1ccc([N+](=O)[O-])o1` [Nitrofural]: the GFP- was 0.939.

In the case of `COC(=O)[C@H]1[C@H]2C[C@@H]3c4[nH]c5cc(OC)ccc5c4CCN3C[C@H]2C[C@@H](OC(=O)c2cc(OC)c(OC)c(OC)c2)[C@@H]1OC` [Reserpine], the GFP- was 0.806.

The compound `C=C1C(=O)O[C@@H]2/C=C(\C)CC/C=C(\C)CC[C@@H]12` [Costunolide] showed a GFP- of 1.1.

In turn, `Cc1[nH]c2ccccc2c1CCNC(=O)c1cccs1` [N-[2-(2-methyl-1H-indol-3-yl)ethyl]thiophene-2-carboxamide] showed a GFP- of 1.11.

`O=C(NOCC(O)CO)c1cc(Br)c(F)c(F)c1Nc1ccc(I)cc1F` (stereo unspecified) gave a GFP- of 0.818.

Consider `Nc1ccccc1NC(=O)c1ccc(CNC(=O)OCc2cccnc2)cc1` [Entinostat], for which the GFP- came to 0.641 ± 0.022.

For the compound `CC(C(=O)O)c1ccc2c(c1)Cc1cccnc1O2` (stereo unspecified) [Pranoprofen], the GFP- worked out at 1.17.

`CC(=O)/N=c1/sc(S(N)(=O)=O)nn1C` [Methazolamide] gave a GFP- of 1.16.

`CO/C(O)=C1\C(C)=NC(C)=C(C(=O)OCCN2CCN(C(c3ccccc3)c3ccccc3)CC2)C1c1cccc([N+](=O)[O-])c1` (stereo unspecified) [Manidipine]: the GFP- is 0.985 and 0.964.

In the case of `C=CC(=O)Nc1cccc(Oc2nc(Nc3ccc(N4CCN(C)CC4)cc3)ncc2Cl)c1`, the GFP- stood at 0.844.

In turn, `C=CCc1ccc(O)c(-c2ccc(O)c(CC=C)c2)c1` [Honokiol] yielded a GFP- of 0.883.

`CC(=O)O[C@@]12CO[C@@H]1C[C@H](O)[C@@]1(C)C(=O)[C@H](O)C3=C(C)[C@@H](OC(=O)[C@H](O)[C@@H](NC(=O)OC(C)(C)C)c4ccccc4)C[C@@](O)([C@@H](OC(=O)c4ccccc4)[C@H]21)C3(C)C` [Docetaxel] yielded a GFP- of 0.447.

`CCOC(=O)[C@H](CCc1ccccc1)N[C@H]1CCc2ccccc2N(CC(=O)O)C1=O` [Benazepril] displayed a GFP- of 1.01.

Turning to `O=c1cc(N2CCOCC2)oc2c1ccc1ccccc12`, the GFP- was determined as 1.03.
